The source made the active and inactive calls. The calls were made as follows: active = hit-call score of the fitted dose curve at least 0.9, where 1 is the maximum; inactive = score below 0.9.

Read-out in one assay: KRT18 (gene 3875)
The assay can be described thus: BSK_BF4T_Keratin818: BioMAP Diversity Plus: BF4T Assay for Keratin 818 Biomarker Activity (AID 2284266). The note with it: primary human bronchial epithelial cells with fibroblasts. In short, it runs like this: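 Co-culture of human bronchial epithelial cells and dermal fibroblasts, chemical exposure 24 h. Keratin 8/18 measured by ELISA; positive-direction fit vs DMSO. SRB total protein run in parallel cultures for cytotoxicity.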
As to `C[Si](Cl)(Cl)CCC(F)(F)C(F)(F)C(F)(F)C(F)(F)C(F)(F)C(F)(F)F`, the result was inactive.

Consider `NC(O)(C(F)(F)F)C(F)(F)F`, for which the result was inactive.

Take `OCC(F)(F)C(F)(F)C(F)(F)CO`: the outcome was inactive.

Regarding `CCOC(=O)CC(=O)C(F)(F)C(F)(F)F`, the result was inactive.

Take `O=C(Cl)C(F)(F)C(F)(F)C(F)(F)C(F)(F)C(F)(F)C(F)(F)C(F)(F)F`: the result was inactive.

As for `CN(C(=O)C(F)(F)C(F)(F)C(F)(F)F)[Si](C)(C)C`, the result was inactive.

As to `COC(F)(C(F)F)C(F)(F)F` (stereo not drawn), the outcome was inactive.

As to `FC(F)(F)C(F)(F)C(F)(F)CC1CO1` (stereo not drawn), the result was inactive.

`O=C(O)C(F)(F)OC(F)(F)C(F)(F)OC(F)(F)C(F)(F)OC(F)(F)F`: the result was inactive.

On to `O=C(O)C(F)(F)C(F)(F)C(F)(F)C(F)(F)C(F)(F)C(F)(F)C(F)F`, for which the result was inactive.

For the compound `NC(=O)C(F)(F)C(F)(F)C(F)(F)C(F)(F)C(N)=O`, the result was inactive.

As for `O=C(O)CCC(F)(F)C(F)(F)C(F)(F)F`, the result was inactive.

Read-out in another assay: not listed separately
The assay can be described thus: BSK_MyoF_SRB: Viability Assessment in the BioMAP Diversity Plus: MyoF Assay (AID 2284267).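 Also: total protein by SRB absorbance in parallel cultures as cytotoxicity measure; cells assessed 24 h after compound addition.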 The note with it: primary human lung fibroblasts. The method in brief: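 Human lung fibroblasts, 24 h after chemical dosing; total protein measured by 0.1% sulforhodamine B staining after 10% TCA fixation, read at 560 nm, fitted relative to DMSO baseline.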
On to `O=C1c2c(O)ccc(Nc3ccc(CCO)cc3)c2C(=O)c2c([N+](=O)[O-])ccc(O)c21`, for which the concentration at half-maximal activity (AC50) – broadly, the midpoint of the concentration-response curve, whichever way the signal moves – is 11 µM (active).

For the compound `C[Si](Cl)(Cl)CCC(F)(F)C(F)(F)C(F)(F)C(F)(F)C(F)(F)C(F)(F)F`, the result was inactive.

For `Brc1nc2ccccc2s1`, the outcome was inactive.

Regarding `NC(O)(C(F)(F)F)C(F)(F)F`, the result was inactive.

For the compound `CC(C)CCCC(C)CCO` (stereo not drawn), the AC50 was 34.5 µM (active).

Take `CC1=CC2C3C=CC(C3)C2C1C` (stereo not drawn): the result was inactive.

`OCC(F)(F)C(F)(F)C(F)(F)CO`: the result was inactive.

Turning to `Cc1ccc(O)c(-n2nc3ccccc3n2)c1`, the outcome was inactive.

With `CCOC(=O)CC(=O)C(F)(F)C(F)(F)F`, the outcome was inactive.

For `CCN(CC)c1ccc(C=O)cc1`, the outcome was inactive.

For `O=C1C=CC(=O)N1c1ccc(Cc2ccc(N3C(=O)C=CC3=O)cc2)cc1`, the AC50 was 3.58 µM (active).

`C[C@]12CC[C@H]3C(=CCc4cc(O)ccc43)[C@@H]1CCC2=O`: the result was inactive.

For `CC(C)(C)c1cc(CCC(=O)NCCCCCCNC(=O)CCc2cc(C(C)(C)C)c(O)c(C(C)(C)C)c2)cc(C(C)(C)C)c1O`, the outcome was inactive.

With `O=C(Cl)C(F)(F)C(F)(F)C(F)(F)C(F)(F)C(F)(F)C(F)(F)C(F)(F)F`, the result was inactive.

In the case of `CN(C(=O)C(F)(F)C(F)(F)C(F)(F)F)[Si](C)(C)C`, the result was inactive.

As to `Nc1cc([N+](=O)[O-])cc(Cl)c1O`, the result was inactive.

Regarding `CCN(CC)c1ccc(C=O)c(O)c1`, the result was inactive.

Take `Cc1ccc(S(=O)(=O)C(I)I)cc1`: the AC50 is 8.6 µM (active).

As to `Cc1cc(C)c(O)c(C(C)(C)C)c1`, the AC50 is 35.9 µM (active).

In the case of `COC(F)(C(F)F)C(F)(F)F` (stereo not drawn), the result was inactive.

With `FC(F)(F)C(F)(F)C(F)(F)CC1CO1` (stereo not drawn), the outcome was inactive.

As to `Cc1cc(O)c(C(C)(C)C)cc1C(C)(C)C`, the AC50 was 5.29 µM (active).

As for `O=C(c1ccccc1)c1ccc(O)cc1O`, the result was inactive.

`Cc1cnccn1`: the result was inactive.

Take `CCN(CC)c1ccc2c(c1)Oc1cc(N(CC)CC)ccc1C21OC(=O)c2ccccc21`: the outcome was inactive.

Take `O=C(O)C(F)(F)OC(F)(F)C(F)(F)OC(F)(F)C(F)(F)OC(F)(F)F`: the outcome was inactive.

For the compound `CCN(CC)c1ccc(N=Nc2ccccc2)cc1`, the AC50 is 20 µM (active).

Consider `O=C(O)C(F)(F)C(F)(F)C(F)(F)C(F)(F)C(F)(F)C(F)(F)C(F)F`, for which the result was inactive.

For `CCOC(C=C(C)CCC=C(C)C)OCC`, the AC50 was 30.4 µM (active).

In the case of `NC(=O)C(F)(F)C(F)(F)C(F)(F)C(F)(F)C(N)=O`, the outcome was inactive.

In the case of `O=C=Nc1cccc2c(N=C=O)cccc12`, the outcome was inactive.

With `O=C(O)CCC(F)(F)C(F)(F)C(F)(F)F`, the outcome was inactive.

As for `O=C=NCc1cccc(CN=C=O)c1`, the outcome was inactive.

Read-out in another assay: Matrix Metallopeptidase 1 (MMP1), MMP1 (gene 4312)
Description: BSK_MyoF_MMP1: BioMAP Diversity Plus: MyoF Assay for Matrix Metallopeptidase 1 (MMP1) Biomarker Activity (AID 2284268). The note with it: primary human lung fibroblasts. The method in brief:
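Lung fibroblast cultures were dosed with test chemicals and, after 24 h, MMP1 levels were measured by ELISA; responses were referenced to DMSO and analysed for increases.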
With `O=C1c2c(O)ccc(Nc3ccc(CCO)cc3)c2C(=O)c2c([N+](=O)[O-])ccc(O)c21`, the AC50 was 11 µM (active).

In the case of `C[Si](Cl)(Cl)CCC(F)(F)C(F)(F)C(F)(F)C(F)(F)C(F)(F)C(F)(F)F`, the result was inactive.

As to `Brc1nc2ccccc2s1`, the outcome was inactive.

In the case of `NC(O)(C(F)(F)F)C(F)(F)F`, the outcome was inactive.

As to `CC(C)CCCC(C)CCO` (stereo not drawn), the AC50 was 33.7 µM (active).

As for `CC1=CC2C3C=CC(C3)C2C1C` (stereo not drawn), the result was inactive.

Consider `OCC(F)(F)C(F)(F)C(F)(F)CO`, for which the outcome was inactive.

For `Cc1ccc(O)c(-n2nc3ccccc3n2)c1`, the result was inactive.

With `CCOC(=O)CC(=O)C(F)(F)C(F)(F)F`, the result was inactive.

As to `CCN(CC)c1ccc(C=O)cc1`, the outcome was inactive.

In the case of `O=C1C=CC(=O)N1c1ccc(Cc2ccc(N3C(=O)C=CC3=O)cc2)cc1`, the AC50 was 11.7 µM (active).

Turning to `C[C@]12CC[C@H]3C(=CCc4cc(O)ccc43)[C@@H]1CCC2=O`, the outcome was inactive.

For `CC(C)(C)c1cc(CCC(=O)NCCCCCCNC(=O)CCc2cc(C(C)(C)C)c(O)c(C(C)(C)C)c2)cc(C(C)(C)C)c1O`, the result was inactive.

Turning to `O=C(Cl)C(F)(F)C(F)(F)C(F)(F)C(F)(F)C(F)(F)C(F)(F)C(F)(F)F`, the result was inactive.

As to `CN(C(=O)C(F)(F)C(F)(F)C(F)(F)F)[Si](C)(C)C`, the outcome was inactive.

Regarding `Nc1cc([N+](=O)[O-])cc(Cl)c1O`, the outcome was inactive.

Turning to `CCN(CC)c1ccc(C=O)c(O)c1`, the outcome was inactive.

Take `Cc1ccc(S(=O)(=O)C(I)I)cc1`: the AC50 was 11.2 µM (active).

Turning to `Cc1cc(C)c(O)c(C(C)(C)C)c1`, the result was inactive.

With `COC(F)(C(F)F)C(F)(F)F` (stereo not drawn), the outcome was inactive.

Take `FC(F)(F)C(F)(F)C(F)(F)CC1CO1` (stereo not drawn): the outcome was inactive.

In the case of `Cc1cc(O)c(C(C)(C)C)cc1C(C)(C)C`, the AC50 is 9.48 µM (active).

With `O=C(c1ccccc1)c1ccc(O)cc1O`, the outcome was inactive.

For the compound `Cc1cnccn1`, the result was inactive.

As to `CCN(CC)c1ccc2c(c1)Oc1cc(N(CC)CC)ccc1C21OC(=O)c2ccccc21`, the outcome was inactive.

For `O=C(O)C(F)(F)OC(F)(F)C(F)(F)OC(F)(F)C(F)(F)OC(F)(F)F`, the outcome was inactive.

Consider `CCN(CC)c1ccc(N=Nc2ccccc2)cc1`, for which the AC50 was 5.14 µM (active).

Consider `O=C(O)C(F)(F)C(F)(F)C(F)(F)C(F)(F)C(F)(F)C(F)(F)C(F)F`, for which the result was inactive.

Regarding `CCOC(C=C(C)CCC=C(C)C)OCC`, the AC50 was 31.3 µM (active).

Turning to `NC(=O)C(F)(F)C(F)(F)C(F)(F)C(F)(F)C(N)=O`, the result was inactive.

With `O=C=Nc1cccc2c(N=C=O)cccc12`, the outcome was inactive.

Take `O=C(O)CCC(F)(F)C(F)(F)C(F)(F)F`: the outcome was inactive.

As for `O=C=NCc1cccc(CN=C=O)c1`, the result was inactive.

These data come from PubChem BioAssay (EPA / NIEHS).
